The text below walks through data of PMC7862700, “An all-to-all approach to the identification of sequence-specific readers for epigenetic DNA modifications on cytosine”.

What all share (assay): DAPPL (digital affinity profiling via proximity ligation, sequencing); 10 mM Tris-HCl pH 7.5, 50 mM NaCl, 1 mM DTT, 4% glycerol, room temperature, 30 min; GST-TFs on glutathione beads, 16-mer random dsDNA library, 0.1% formaldehyde crosslink after washing; high values mean tight binding
The target of one assay is T1, FLI1 (Homo sapiens, UniProt Q01543 1-452).
T1 sequence: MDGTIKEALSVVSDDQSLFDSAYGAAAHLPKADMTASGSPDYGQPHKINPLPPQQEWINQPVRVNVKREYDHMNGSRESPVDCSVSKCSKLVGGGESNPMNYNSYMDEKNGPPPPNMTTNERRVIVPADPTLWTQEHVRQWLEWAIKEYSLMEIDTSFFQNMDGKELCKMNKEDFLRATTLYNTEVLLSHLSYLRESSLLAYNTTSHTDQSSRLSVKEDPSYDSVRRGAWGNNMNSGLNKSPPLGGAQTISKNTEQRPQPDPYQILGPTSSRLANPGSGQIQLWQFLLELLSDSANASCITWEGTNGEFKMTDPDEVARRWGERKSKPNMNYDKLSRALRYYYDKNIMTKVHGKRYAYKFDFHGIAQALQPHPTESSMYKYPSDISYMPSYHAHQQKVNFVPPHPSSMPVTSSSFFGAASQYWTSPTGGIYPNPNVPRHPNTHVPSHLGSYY
Particulars: protein: recombinant; tags: N-terminal GST; dsDNA, one strand shown. In outline:
(§1)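 Sequencing on an Illumina NextSeq500 followed washing, crosslinking with 0.1% formaldehyde, proximity ligation (BsaI/T4 ligase, 1 h, 37 °C) and PCR amplification of pools that had been incubated for 30 min at room temperature with 200 nmole of a random double-stranded 16-mer DNA library in Tris/NaCl/DTT/glycerol buffer. Each pool held DNA-barcoded human transcription factors, expressed in yeast as GST fusions and captured on glutathione beads, plus a tag-only sample. Binding signal is a hexamer's read frequency for a factor divided by its frequency in the tag-only sample.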

The target in a further assay is T2, ELK1 (Homo sapiens, UniProt P19419 1-428).
T2 sequence: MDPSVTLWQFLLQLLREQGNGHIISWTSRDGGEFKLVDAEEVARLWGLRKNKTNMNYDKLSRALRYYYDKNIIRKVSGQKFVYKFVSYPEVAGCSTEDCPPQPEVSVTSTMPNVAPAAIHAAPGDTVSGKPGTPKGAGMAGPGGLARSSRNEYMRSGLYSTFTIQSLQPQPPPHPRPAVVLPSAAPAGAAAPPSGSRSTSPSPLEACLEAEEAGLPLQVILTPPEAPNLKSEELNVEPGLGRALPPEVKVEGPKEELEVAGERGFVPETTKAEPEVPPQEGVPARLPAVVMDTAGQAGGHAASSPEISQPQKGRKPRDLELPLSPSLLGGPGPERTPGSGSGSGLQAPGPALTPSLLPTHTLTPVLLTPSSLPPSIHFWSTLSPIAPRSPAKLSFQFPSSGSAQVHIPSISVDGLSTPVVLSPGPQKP
As to conditions: protein: recombinant; tags: N-terminal GST; dsDNA, one strand shown. The gist of the method: as §1

In a further assay the target is T3, GABPA (Homo sapiens, UniProt Q06546 1-454).
T3 sequence: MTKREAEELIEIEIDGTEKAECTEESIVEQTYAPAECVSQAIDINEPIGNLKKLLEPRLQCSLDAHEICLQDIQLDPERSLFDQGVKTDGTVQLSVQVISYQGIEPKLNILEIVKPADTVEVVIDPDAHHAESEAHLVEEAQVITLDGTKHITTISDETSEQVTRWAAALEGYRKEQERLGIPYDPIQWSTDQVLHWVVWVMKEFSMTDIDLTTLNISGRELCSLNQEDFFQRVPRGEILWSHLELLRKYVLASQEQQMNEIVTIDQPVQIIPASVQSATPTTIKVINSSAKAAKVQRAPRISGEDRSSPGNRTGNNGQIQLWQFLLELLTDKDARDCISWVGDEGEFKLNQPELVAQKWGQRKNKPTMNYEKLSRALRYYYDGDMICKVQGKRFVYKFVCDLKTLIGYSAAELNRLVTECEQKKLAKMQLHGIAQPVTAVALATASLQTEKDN
As to conditions: protein: recombinant; tags: N-terminal GST; dsDNA, one strand shown. In outline: as §1

For a further assay, the target named is T4, ERG (Homo sapiens, UniProt P11308 1-479).
T4 sequence: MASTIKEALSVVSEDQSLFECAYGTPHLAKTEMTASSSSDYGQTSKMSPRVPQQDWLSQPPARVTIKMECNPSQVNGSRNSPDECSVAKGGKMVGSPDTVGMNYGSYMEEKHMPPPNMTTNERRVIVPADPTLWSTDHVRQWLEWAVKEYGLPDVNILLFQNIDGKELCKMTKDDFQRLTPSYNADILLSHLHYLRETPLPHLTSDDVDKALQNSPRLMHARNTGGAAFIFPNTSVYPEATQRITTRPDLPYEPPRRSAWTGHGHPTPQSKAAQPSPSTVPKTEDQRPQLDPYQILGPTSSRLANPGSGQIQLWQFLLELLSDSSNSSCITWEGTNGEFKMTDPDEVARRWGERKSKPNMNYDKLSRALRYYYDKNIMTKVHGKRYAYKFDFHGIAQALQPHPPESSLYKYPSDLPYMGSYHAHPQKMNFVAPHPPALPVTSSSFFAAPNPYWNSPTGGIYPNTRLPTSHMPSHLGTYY
As to conditions: protein: recombinant; tags: N-terminal GST; dsDNA, one strand shown. The gist of the method: as §1

The target of the next assay is ELF1 (Homo sapiens, UniProt P32519 1-619). As to conditions: protein: recombinant; tags: N-terminal GST; dsDNA, one strand shown. The gist of the method: as §1
The target in the next assay is T5, EHF (Homo sapiens, UniProt Q9NZC4 1-300).
T5 sequence: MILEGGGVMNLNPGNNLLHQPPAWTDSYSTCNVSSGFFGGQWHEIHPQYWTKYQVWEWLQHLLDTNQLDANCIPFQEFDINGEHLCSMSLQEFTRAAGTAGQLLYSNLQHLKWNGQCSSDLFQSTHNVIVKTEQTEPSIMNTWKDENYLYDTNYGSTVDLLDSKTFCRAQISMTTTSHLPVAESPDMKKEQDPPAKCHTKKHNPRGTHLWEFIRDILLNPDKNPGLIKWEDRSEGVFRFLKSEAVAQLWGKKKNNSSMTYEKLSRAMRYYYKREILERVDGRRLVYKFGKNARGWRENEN
Particulars: protein: recombinant; tags: N-terminal GST; dsDNA, one strand shown. The gist of the method:
as §1

Another assay addresses SPI1 (Homo sapiens, UniProt P17947 1-270). As to conditions: protein: recombinant; tags: N-terminal GST; dsDNA, one strand shown. In outline: as §1
The target in the next assay is SPIB (Homo sapiens, UniProt Q01892 1-262). As to conditions: protein: recombinant; tags: N-terminal GST; dsDNA, one strand shown. The gist of the method:
as §1

In another assay the target is T6, ELK3 (Homo sapiens, UniProt P41970 1-407).
T6 sequence: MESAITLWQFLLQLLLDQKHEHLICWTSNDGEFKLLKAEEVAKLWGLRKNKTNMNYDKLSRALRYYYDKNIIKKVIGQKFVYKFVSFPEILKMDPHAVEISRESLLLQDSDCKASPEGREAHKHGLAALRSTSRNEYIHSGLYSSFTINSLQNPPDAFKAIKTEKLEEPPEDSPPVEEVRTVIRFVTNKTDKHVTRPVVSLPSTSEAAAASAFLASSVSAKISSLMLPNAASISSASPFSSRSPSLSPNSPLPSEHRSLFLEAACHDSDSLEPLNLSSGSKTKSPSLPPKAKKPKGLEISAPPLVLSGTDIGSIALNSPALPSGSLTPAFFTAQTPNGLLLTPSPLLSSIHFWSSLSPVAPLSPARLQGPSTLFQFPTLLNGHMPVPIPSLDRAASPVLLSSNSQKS
Particulars: protein: recombinant; tags: N-terminal GST; dsDNA, one strand shown. In outline:
as §1

In the next assay the target is T7, FEV (Homo sapiens, UniProt Q99581 1-238).
T7 sequence: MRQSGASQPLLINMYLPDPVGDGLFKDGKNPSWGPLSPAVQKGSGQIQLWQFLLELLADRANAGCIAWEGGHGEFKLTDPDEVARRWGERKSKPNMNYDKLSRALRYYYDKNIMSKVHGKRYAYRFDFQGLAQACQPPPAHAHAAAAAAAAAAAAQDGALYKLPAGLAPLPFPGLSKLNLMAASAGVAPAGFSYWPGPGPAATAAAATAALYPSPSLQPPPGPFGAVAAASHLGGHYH
As to conditions: protein: recombinant; tags: N-terminal GST; dsDNA, one strand shown. The gist of the method: as §1

For another assay, the target named is ETV5 (Homo sapiens, UniProt P41161 1-510). As to conditions: protein: recombinant; tags: N-terminal GST; dsDNA, one strand shown. The gist of the method:
as §1

The target of a further assay is HSF1 (Homo sapiens, UniProt Q00613 1-529). Particulars: protein: recombinant; tags: N-terminal GST; chain copies: 3; dsDNA, one strand shown. The gist of the method: as §1
Another assay concerns the target T8, SPIC (Homo sapiens, UniProt Q8N5J4 1-248).
T8 sequence: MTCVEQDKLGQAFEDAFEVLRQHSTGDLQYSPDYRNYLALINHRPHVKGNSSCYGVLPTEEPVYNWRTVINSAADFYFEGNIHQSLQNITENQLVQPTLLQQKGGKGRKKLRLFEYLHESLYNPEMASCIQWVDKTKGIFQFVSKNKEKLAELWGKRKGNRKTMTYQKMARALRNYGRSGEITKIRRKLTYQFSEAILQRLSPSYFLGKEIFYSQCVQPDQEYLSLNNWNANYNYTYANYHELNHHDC
As to conditions: protein: recombinant; tags: N-terminal GST; dsDNA, one strand shown. In outline:
as §1

A further assay concerns the target ELF4 (Homo sapiens, UniProt Q99607 1-663). As to conditions: protein: recombinant; tags: N-terminal GST; dsDNA, one strand shown. In outline: as §1
The target in the next assay is T9, ELK4 (Homo sapiens, UniProt P28324-2 1-405).
T9 sequence: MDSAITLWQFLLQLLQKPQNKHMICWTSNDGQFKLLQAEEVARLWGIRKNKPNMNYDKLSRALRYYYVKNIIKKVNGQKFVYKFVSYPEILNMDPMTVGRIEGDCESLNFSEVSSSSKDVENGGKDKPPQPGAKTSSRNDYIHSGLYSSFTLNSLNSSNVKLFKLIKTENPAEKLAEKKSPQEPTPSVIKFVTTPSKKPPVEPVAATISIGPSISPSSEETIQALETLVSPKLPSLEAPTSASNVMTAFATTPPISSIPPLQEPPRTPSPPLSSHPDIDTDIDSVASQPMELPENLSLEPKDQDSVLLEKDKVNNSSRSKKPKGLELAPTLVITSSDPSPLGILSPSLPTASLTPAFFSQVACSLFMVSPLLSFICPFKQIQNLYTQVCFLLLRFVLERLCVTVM
Particulars: protein: recombinant; tags: N-terminal GST; dsDNA, one strand shown. In outline:
as §1

A further assay has as its target T10, ETV2 (Homo sapiens, UniProt O00321 1-342).
T10 sequence: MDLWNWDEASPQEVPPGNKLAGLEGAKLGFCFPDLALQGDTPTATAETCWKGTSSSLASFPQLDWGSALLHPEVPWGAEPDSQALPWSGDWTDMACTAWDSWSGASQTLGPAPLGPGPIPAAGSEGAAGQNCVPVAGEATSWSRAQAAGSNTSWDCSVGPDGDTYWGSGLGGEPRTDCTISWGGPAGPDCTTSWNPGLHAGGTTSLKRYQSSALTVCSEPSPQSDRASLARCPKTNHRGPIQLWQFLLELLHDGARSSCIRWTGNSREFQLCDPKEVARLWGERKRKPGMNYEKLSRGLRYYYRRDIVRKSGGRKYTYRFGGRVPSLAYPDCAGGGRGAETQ
As to conditions: protein: recombinant; tags: N-terminal GST; dsDNA, one strand shown. In outline: as §1

Another assay concerns the target T11, ELF3 (Homo sapiens, UniProt P78545 1-371).
T11 sequence: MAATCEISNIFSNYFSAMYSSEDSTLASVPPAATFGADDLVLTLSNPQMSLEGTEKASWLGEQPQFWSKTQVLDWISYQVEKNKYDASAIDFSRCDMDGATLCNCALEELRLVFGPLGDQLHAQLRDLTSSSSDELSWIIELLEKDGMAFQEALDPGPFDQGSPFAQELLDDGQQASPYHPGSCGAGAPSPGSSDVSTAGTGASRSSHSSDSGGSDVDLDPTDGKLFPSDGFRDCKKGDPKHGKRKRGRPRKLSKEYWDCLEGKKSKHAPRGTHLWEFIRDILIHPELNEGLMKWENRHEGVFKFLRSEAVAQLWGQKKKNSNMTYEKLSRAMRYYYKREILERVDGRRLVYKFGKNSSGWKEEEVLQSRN
Particulars: protein: recombinant; tags: N-terminal GST; dsDNA, one strand shown. The gist of the method:
as §1

Another assay deals with ETV1 (Homo sapiens, UniProt P50549 1-477). As to conditions: protein: recombinant; tags: N-terminal GST; dsDNA, one strand shown. In outline:
as §1

Chain of ELF1 (P32519 whole entry): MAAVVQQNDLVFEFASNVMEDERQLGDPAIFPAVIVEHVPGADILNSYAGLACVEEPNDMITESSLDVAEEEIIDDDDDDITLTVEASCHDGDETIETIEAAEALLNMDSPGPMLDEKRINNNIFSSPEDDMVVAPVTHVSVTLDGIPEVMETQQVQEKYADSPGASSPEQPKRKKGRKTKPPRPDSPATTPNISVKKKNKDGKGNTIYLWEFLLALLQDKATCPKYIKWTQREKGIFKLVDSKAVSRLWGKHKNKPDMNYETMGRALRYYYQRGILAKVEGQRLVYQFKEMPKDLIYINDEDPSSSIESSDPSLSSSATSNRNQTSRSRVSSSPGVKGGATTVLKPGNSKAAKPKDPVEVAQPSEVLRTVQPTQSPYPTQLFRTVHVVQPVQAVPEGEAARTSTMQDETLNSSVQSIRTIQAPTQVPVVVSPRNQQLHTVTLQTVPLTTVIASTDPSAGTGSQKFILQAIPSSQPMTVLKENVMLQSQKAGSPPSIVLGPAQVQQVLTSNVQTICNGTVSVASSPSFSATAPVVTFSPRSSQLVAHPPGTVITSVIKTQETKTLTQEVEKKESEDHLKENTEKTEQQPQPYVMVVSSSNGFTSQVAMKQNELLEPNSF
Chain of HSF1 (Q00613 whole entry): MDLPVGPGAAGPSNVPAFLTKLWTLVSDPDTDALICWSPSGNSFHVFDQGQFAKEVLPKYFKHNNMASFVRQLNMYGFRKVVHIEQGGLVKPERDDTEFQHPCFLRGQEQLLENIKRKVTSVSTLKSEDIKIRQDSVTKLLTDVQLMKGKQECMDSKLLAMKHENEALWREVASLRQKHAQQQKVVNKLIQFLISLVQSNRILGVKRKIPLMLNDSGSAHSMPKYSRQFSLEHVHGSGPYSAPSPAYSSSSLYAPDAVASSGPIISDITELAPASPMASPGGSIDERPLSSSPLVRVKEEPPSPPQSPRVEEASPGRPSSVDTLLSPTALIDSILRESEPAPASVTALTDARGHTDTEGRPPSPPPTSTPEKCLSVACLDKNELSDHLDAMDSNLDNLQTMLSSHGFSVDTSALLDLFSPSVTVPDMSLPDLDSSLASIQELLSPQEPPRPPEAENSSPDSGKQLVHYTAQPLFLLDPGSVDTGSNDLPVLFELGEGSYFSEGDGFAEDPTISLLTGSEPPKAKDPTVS
Chain of SPIB (Q01892 whole entry): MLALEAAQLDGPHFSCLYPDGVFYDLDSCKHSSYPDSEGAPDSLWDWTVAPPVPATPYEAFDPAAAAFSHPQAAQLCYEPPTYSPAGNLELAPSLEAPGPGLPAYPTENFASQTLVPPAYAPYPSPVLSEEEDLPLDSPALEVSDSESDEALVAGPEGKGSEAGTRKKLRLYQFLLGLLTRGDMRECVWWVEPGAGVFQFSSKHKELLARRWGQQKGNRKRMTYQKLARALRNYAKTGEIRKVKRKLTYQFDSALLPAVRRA
Chain of ETV1 (P50549 whole entry): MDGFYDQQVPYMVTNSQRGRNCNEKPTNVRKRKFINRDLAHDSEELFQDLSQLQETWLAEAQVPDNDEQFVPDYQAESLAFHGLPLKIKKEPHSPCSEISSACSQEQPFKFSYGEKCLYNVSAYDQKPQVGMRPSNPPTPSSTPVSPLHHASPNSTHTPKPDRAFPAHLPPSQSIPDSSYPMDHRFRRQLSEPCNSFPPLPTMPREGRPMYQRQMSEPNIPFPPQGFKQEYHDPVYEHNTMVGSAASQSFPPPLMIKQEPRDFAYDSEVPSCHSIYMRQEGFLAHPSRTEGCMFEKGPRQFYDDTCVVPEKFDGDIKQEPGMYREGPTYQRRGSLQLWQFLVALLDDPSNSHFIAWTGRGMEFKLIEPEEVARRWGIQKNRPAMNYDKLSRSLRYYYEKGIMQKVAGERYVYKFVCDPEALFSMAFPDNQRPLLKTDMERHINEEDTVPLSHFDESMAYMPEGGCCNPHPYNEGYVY
Chain of ELF4 (Q99607 whole entry): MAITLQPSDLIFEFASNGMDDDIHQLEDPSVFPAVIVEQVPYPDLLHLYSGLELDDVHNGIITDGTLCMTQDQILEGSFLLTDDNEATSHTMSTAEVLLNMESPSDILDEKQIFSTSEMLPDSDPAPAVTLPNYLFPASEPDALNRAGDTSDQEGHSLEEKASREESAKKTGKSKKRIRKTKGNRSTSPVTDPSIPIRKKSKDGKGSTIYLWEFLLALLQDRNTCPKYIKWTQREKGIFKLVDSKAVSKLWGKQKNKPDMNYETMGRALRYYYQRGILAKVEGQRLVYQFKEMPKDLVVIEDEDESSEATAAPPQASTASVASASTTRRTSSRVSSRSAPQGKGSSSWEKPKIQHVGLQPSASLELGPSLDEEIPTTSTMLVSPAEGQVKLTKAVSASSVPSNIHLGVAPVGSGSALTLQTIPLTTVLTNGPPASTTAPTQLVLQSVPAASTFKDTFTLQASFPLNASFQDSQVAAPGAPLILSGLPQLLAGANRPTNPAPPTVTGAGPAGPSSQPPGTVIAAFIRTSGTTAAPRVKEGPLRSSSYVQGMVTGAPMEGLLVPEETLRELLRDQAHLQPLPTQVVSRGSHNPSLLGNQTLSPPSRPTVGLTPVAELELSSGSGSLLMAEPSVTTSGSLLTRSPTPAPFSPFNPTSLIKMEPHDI
Chain of ETV5 (P41161 whole entry): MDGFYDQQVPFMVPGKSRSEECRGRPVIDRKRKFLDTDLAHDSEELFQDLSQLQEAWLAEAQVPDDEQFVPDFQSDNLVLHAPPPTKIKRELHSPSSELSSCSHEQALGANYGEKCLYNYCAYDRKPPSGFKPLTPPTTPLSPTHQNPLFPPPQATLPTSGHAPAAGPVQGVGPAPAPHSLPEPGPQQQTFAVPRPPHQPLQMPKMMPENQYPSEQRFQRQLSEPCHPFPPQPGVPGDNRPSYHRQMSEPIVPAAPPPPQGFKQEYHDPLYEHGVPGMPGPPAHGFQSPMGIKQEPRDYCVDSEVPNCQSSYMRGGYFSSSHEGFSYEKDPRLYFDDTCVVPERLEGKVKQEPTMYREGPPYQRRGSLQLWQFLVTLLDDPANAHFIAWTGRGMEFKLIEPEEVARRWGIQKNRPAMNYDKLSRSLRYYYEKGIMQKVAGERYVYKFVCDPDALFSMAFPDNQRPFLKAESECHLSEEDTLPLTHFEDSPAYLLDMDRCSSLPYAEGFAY

On to CTTGAC, for which the binding signal in the assay with FLI1 is 1.17 fold enrichment (6-mer frequency, TF over GST control); with ELK1 it was 1.3 fold enrichment (6-mer frequency, TF over GST control); with GABPA, 1.3 fold enrichment (6-mer frequency, TF over GST control); in the assay with ERG, 1.2 fold enrichment (6-mer frequency, TF over GST control); with ELF1, 1.2 fold enrichment (6-mer frequency, TF over GST control); with EHF, 1.14 fold enrichment (6-mer frequency, TF over GST control). Also, the binding signal in the assay with SPI1 is 1.18 fold enrichment (6-mer frequency, TF over GST control); with SPIB it was 1.19 fold enrichment (6-mer frequency, TF over GST control); in the assay with ELK3, 1.23 fold enrichment (6-mer frequency, TF over GST control); with FEV, 1.18 fold enrichment (6-mer frequency, TF over GST control); with ETV5 it was 1.14 fold enrichment (6-mer frequency, TF over GST control); with HSF1, 1.02 fold enrichment (6-mer frequency, TF over GST control). Besides, the binding signal with SPIC was 1.14 fold enrichment (6-mer frequency, TF over GST control); with ELF4 it was 1.27 fold enrichment (6-mer frequency, TF over GST control); with ELK4, 1.37 fold enrichment (6-mer frequency, TF over GST control); with ETV2 it was 1.33 fold enrichment (6-mer frequency, TF over GST control); in the assay with ELF3, 1.33 fold enrichment (6-mer frequency, TF over GST control); with ETV1, 1.33 fold enrichment (6-mer frequency, TF over GST control).
